80 compounds from PMC4336329 (PLoS ONE, 2015) can be followed below.

The structures appear in SMILES notation. Among all 310,000 compounds or so, about 14,000 (4.5%) showed an effect of 50% or more. The effect is printed as a negative number. The sample holds strong results, similar compounds and a random draw of the others, so the mix is not that of the screen.
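Further: peak tail current of the secondary pulse compared with the same well before compound.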

The target of the test is human ether-à-go-go-related gene (hERG) potassium channel (human, UniProt Q12809). Kind of test: primary screen, population patch clamp on CHO cells stably expressing hERG; higher = less effect of the substance.
Sequence of human ether-à-go-go-related gene (hERG) potassium channel (Q12809 whole entry, looked up): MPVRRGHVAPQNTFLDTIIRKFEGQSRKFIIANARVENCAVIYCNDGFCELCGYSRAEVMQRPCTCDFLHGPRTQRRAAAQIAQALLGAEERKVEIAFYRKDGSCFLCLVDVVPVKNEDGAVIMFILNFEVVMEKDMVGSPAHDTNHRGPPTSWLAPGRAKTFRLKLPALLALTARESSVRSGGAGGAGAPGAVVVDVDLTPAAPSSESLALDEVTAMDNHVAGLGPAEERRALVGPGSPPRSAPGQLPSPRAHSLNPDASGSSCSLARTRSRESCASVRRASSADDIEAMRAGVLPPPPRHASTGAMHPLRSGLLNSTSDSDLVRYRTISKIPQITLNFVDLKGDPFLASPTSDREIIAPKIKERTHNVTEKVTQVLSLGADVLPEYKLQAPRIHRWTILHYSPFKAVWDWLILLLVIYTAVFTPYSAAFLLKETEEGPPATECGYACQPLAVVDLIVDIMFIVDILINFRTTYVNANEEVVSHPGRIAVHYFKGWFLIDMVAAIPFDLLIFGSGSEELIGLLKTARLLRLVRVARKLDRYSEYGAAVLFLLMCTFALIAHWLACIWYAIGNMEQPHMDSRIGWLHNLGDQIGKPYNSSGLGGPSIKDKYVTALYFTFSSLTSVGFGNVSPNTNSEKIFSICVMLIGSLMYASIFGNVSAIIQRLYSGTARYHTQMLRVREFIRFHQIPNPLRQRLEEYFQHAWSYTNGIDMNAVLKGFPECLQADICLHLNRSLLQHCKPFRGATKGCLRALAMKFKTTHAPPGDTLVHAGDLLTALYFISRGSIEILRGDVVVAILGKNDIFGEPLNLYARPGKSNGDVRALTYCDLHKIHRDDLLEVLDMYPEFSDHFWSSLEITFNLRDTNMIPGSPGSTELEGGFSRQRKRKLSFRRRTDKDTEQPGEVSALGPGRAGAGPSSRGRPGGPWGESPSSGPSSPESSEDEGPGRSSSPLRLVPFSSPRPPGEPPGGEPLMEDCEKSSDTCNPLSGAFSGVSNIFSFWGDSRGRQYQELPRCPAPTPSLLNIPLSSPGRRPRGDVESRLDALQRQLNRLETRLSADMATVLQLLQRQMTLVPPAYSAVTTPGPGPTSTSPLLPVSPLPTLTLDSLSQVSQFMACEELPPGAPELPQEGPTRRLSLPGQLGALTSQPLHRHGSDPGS
Consider `COc1ccccc1NC(=O)CSCc1cc(=O)n2ccsc2n1`, for which the “hERG current change (%, negative = inhibition) at 10uM” value came to 13.3%. The same measure for `Cc1cc(C(=O)N2CCCC(C(=O)c3cccc4ccccc34)C2)nc(C)n1` (centres unmarked): -2.09%; for `CC(Nc1ccccc1)c1cccnc1` (centres unmarked): -49.1%.

Consider `COc1cc2cc(C)nc(Cc3cccc4ccccc34)c2cc1OC`, for which the “hERG current change (%, negative = inhibition) at 10uM” value is 8.53%. Consider `CC[C@@H](C)C(NC(=O)OC(C)(C)C)c1cn([C@@H](Cc2ccc(O)cc2)C(=O)N2CCN(C(=O)OC(C)(C)C)CC2)nn1` (some centres unmarked), for which the “hERG current change (%, negative = inhibition) at 10uM” value was -70%. The same measure for `COc1ccc(CCNC(=O)C2CCN(C(=O)c3ccc([N+](=O)[O-])cc3)CC2)cc1`: -65.6%; for `Cc1ccccc1CN1CCN(Cc2ccccc2)CC1.O=C(O)C(=O)O`: -7.72%; for `COc1cccc(NC(=O)CN2CCN(CC(=O)Nc3ccccc3Cl)CC2)c1`: -61%.

Turning to `Cc1ccccc1NC(=O)c1ccc(N/N=C/c2ccccc2O)c([N+](=O)[O-])c1`, the “hERG current change (%, negative = inhibition) at 10uM” value is 9.72%.

With `CCCCCCCN1C/C=C\C(c2ccc(OC)cc2)N(Cc2ccc(F)cc2)C(=O)[C@H]1Cc1ccccc1` (some centres unmarked), the “hERG current change (%, negative = inhibition) at 10uM” value is 8.55%. As to `CCN(CC)CCNC(=O)c1ccc(NC(=O)c2c(F)cccc2Cl)cc1`, the “hERG current change (%, negative = inhibition) at 10uM” value is given as -12.4%.

On to `CC(C)CC(C(=O)NCc1ccccn1)N1C(=O)c2ccccc2C1=O` (centres unmarked), for which the “hERG current change (%, negative = inhibition) at 10uM” value was -1.75%. As for `CCN(CC)CCN(C(=O)c1ccc2c(c1)CCCC2)c1nc2c(C)cccc2s1.Cl`, the “hERG current change (%, negative = inhibition) at 10uM” value is -30.2%. Turning to `O=C(CN1CCN(Cc2ccccc2)CC1)N/N=C/c1cccs1`, the “hERG current change (%, negative = inhibition) at 10uM” value was -22.9%. As to `COc1ccc(OC)c(/C=C/C(=O)N(C)CC(=O)Nc2ccc(N3CCOCC3)cc2)c1`, the “hERG current change (%, negative = inhibition) at 10uM” value is reported as -8.78%.

As for `CC(C)c1ccc(N(C(=O)c2ccco2)C(C(=O)NC2CCCC2)c2cccnc2)cc1` (centres unmarked), the “hERG current change (%, negative = inhibition) at 10uM” value is on record as -25.3%. The same measure for `COc1ccc(CN2CCC(Oc3ccc(C(=O)N4CCCC4)cc3)CC2)c(F)c1`: -51.4%; for `O=C(O)Cn1c(=O)cnc2ccccc21`: 9.56%; for `Cc1ccc(C)c(NC(=O)CN(C)C(=O)c2cccc(S(=O)(=O)N3CCN(Cc4ccccc4)CC3)c2)c1`: 9.47%. The same measure for `COc1ccc(C2=Nn3c(nnc3-c3ccccn3)SC2)cc1`: -34.3%.

`O=C(CCC1CCCN(C(=O)c2ccncc2)C1)NCc1ccc(F)c(F)c1` (centres unmarked): the “hERG current change (%, negative = inhibition) at 10uM” value amounted to -1.99%.

Take `Cc1ccc(CNC(=O)[C@@H](NC(=O)Cc2ccccc2)C(C)C)cc1`: the “hERG current change (%, negative = inhibition) at 10uM” value is recorded as 6.89%. As to `C/C(CC(=O)NC1CCCCCC1)=N\NC(=O)c1cnccn1`, the “hERG current change (%, negative = inhibition) at 10uM” value is 2.01%.

Take `O=C(NCc1ccco1)c1ccc(Cn2c(=O)c3ccccc3n(Cc3ccc(Cl)cc3)c2=O)cc1`: the “hERG current change (%, negative = inhibition) at 10uM” value is listed as 8.16%.

Take `CC(=O)N1CCC(C(=O)NCCOc2ccc(C)cc2)CC1`: the “hERG current change (%, negative = inhibition) at 10uM” value is 7.67%. For `Cc1ccc(C(C)NC(=O)c2cccnc2)cc1` (centres unmarked), the “hERG current change (%, negative = inhibition) at 10uM” value is on record as 11.2%. As for `O=C(NCCN1CCOCC1)/C(=C\c1ccccc1F)NC(=O)c1ccccc1`, the “hERG current change (%, negative = inhibition) at 10uM” value was -26.5%. Next, `CCN(CC)C(=O)c1ccc(S(=O)(=O)NCc2cccnc2)cc1`: 13.9%; `O=C(Nc1ccccc1Cl)c1cc[n+]([O-])cc1`: 27.8%; `CC(C)CCNC(=O)c1ccc(NC(=O)C2=CSCCO2)cc1`: 4.36%. For `COc1ccc(S(=O)(=O)NCC2CCCN(Cc3ccc(C)o3)C2)cc1` (centres unmarked), the “hERG current change (%, negative = inhibition) at 10uM” value is listed as -25.5%. Next, `CC1c2cccn2CCN1S(=O)(=O)c1ccccc1` (centres unmarked): 5.9%; `COC(=O)C1=C(c2cccc(C#N)c2)C[C@@H]2CC[C@H]1N2C(=O)N1CCOCC1`: 6.41%; `O=C(CCn1nnc2ccccc21)N1CCC(O)(c2cccc(F)c2)CC1`: 4.12%.

Take `Cc1[nH]nc(SCC(=O)N2CCCCCC2)c1[N+](=O)[O-]`: the “hERG current change (%, negative = inhibition) at 10uM” value is 3.4%. With `COc1ccccc1C1CC(c2ccc(NS(C)(=O)=O)cc2)=NN1C(=O)c1ccccc1` (centres unmarked), the “hERG current change (%, negative = inhibition) at 10uM” value is recorded as -50.9%. Next, `COc1ccccc1N1CCN(C(=O)C(C)CS(=O)(=O)c2ccc3c(c2)NC(=O)CS3)CC1` (centres unmarked): 4.07%; `CCN(CC)CCCOc1ccc(C)cc1Br`: -69%. The same measure for `CCN1CCN(c2ccc(N3CCN(S(=O)(=O)c4ccc(C)c([N+](=O)[O-])c4)CC3)nn2)CC1`: -56.6%.

`Cc1noc(NS(=O)(=O)c2ccc(N3CC(O)=C(c4ccccc4)C3=N)cc2)c1C`: the “hERG current change (%, negative = inhibition) at 10uM” value was found to be 20.5%. Consider `Cc1cc(C)cc(NC(=O)C2CCCN2S(=O)(=O)c2ccc3c(c2)C(C)(C)C(=O)N3C)c1` (centres unmarked), for which the “hERG current change (%, negative = inhibition) at 10uM” value turned out to be -38.7%. Next, `Cc1cc(N2CCN(c3ccccc3)CC2)n2nnnc2n1`: -3.56%; `CC(C)CC(=O)N1CCN(c2ccc([N+](=O)[O-])cc2Cl)CC1`: -59.9%.

As to `Cc1cc(Cl)c(OCCCSc2nc(C)cc(=O)[nH]2)c(Br)c1`, the “hERG current change (%, negative = inhibition) at 10uM” value amounted to -10.3%. For `CCCN1C2CCCC1CC(NC(=S)Nc1cc(C)ccc1C)C2` (centres unmarked), the “hERG current change (%, negative = inhibition) at 10uM” value is reported as 11.6%. Next, `COCCSc1ccccc1C(=O)Nc1cc([N+](=O)[O-])ccc1OC`: -28.8%. As for `CN(Cc1ccc(Cl)s1)C(=O)CNC(=O)CNC(=O)c1ccc(Cl)cc1Cl`, the “hERG current change (%, negative = inhibition) at 10uM” value is listed as -56.8%. Next, `COc1ccccc1C(=O)Nc1nc(N)n(-c2ccccc2)n1`: 13.8%. The same measure for `COc1ccc(-n2cc(CNCCc3cnc[nH]3)c(-c3cccc(F)c3)n2)cc1`: -28.9%. The same measure for `O=C(NCc1ccc(OC(F)(F)F)cc1)C1CC2Cn3c(nc4ccccc43)C2N1c1ccccc1` (centres unmarked): -61.3%; for `CCN1CC(CN(C)Cc2cn(-c3ccc(C)cc3)nc2-c2ccc(F)cc2)CC1=O` (centres unmarked): -35.1%; for `O=C(Nc1ccc(-c2nc3ccccc3s2)cc1)C1=COCCO1`: 22.2%. As for `Cl.OC(COCCC12CC3CC(CC(C3)C1)C2)CN1CCCCC1` (centres unmarked), the “hERG current change (%, negative = inhibition) at 10uM” value worked out at -40.1%.

Take `CC(C)Oc1ccc(/C=C(\NC(=O)/C=C/c2ccco2)C(=O)NCCc2nc3ccccc3[nH]2)cc1`: the “hERG current change (%, negative = inhibition) at 10uM” value is recorded as -28.6%. The same measure for `COc1ccc(CN2CCSCC2)cc1O`: 14.4%. `CCCCNC(=O)Cn1nc(-c2ccc(C)cc2)ccc1=O`: the “hERG current change (%, negative = inhibition) at 10uM” value is given as -1.13%. The same measure for `O=C(c1cnn2c(C(F)(F)F)cc(-c3cccs3)nc12)N1CCOCC1`: -5.7%. The same measure for `Cc1cc(C)n(Cc2ccc(Cl)cc2Cl)c(=O)c1S(=O)(=O)c1ccccc1`: 14.7%; for `CCN(CC)CCNC(=O)C(Oc1ccccc1)Oc1ccccc1`: -65.4%; for `Cc1cc(C)n(-c2ccc(Cl)c(C(=O)OCC(=O)N3CCCCC3C)n2)n1` (centres unmarked): -4.12%. Next, `Cc1cc(NC(=O)CN2CCC(n3nnc4cc(C(F)(F)F)ccc43)CC2)no1`: -50%; `CSc1ccc(CN2CCc3c([nH]c4ccccc34)C2)cc1`: -52.7%. As for `CCCCCc1ccc(S(=O)(=O)Nc2cc(C)ccn2)cc1`, the “hERG current change (%, negative = inhibition) at 10uM” value stood at 8.41%.

Take `Cc1c(Br)c([N+](=O)[O-])nn1CCCC(=O)N1CCN(c2ccccc2)CC1`: the “hERG current change (%, negative = inhibition) at 10uM” value is on record as -32.4%. Next, `O=C(O)CCNC(=O)OCC1c2ccccc2-c2ccccc21`: -6.49%.

Consider `COc1ccc(CC(=O)Nc2cc(S(=O)(=O)N3CCOCC3)ccc2N2CCOCC2)cc1`, for which the “hERG current change (%, negative = inhibition) at 10uM” value is on record as 0.344%. The same measure for `O=C(c1cc(COc2ccc(F)cc2F)on1)N1CCSCC1`: -11.7%; for `O=C(NCCNc1ccccc1[N+](=O)[O-])c1ccccc1F`: 4.11%; for `OC(CNCCc1ccc(C(F)(F)F)cc1)COc1ccc2ccccc2c1` (centres unmarked): -46.5%. Next, `COc1cc(CNc2cc(C)ccc2C)cc(OC)c1OC`: -4.46%; `CN(C)c1ccc(/C=C/c2nc3ccccc3s2)cc1`: 17.7%; `COc1ccccc1-c1cc(C(=O)N2CCCC2)no1`: -8.67%. Next, `CCOC(=O)CC1C(=O)NCCN1C(=O)c1ccc(Cl)cc1` (centres unmarked): 12.9%.

Turning to `CCc1c(C)sc(NC(=O)/C=C/C(=O)O)c1C(N)=O`, the “hERG current change (%, negative = inhibition) at 10uM” value is 36.5%. Next, `COc1ccc(OC)c2[nH]c(=O)c(CCNC(=O)C(=O)c3c(C)[nH]c4ccccc34)cc12`: -1.04%. Next, `Cc1cccc(-c2nsc(SCC(=O)c3ccc(Cl)cc3)n2)c1`: 23.3%; `COc1ccc(COC(=O)CCNC(=O)c2ccc(Cl)cc2)cc1`: -32.5%. The same measure for `O=C(CN1CCN(C(=O)c2cncn2-c2ccc(F)cc2)CC1)Nc1ccccc1C(F)(F)F`: -70%. Consider `O=C(O)C1CCCN(S(=O)(=O)c2ccc(-c3ccc(=O)[nH]n3)s2)C1` (centres unmarked), for which the “hERG current change (%, negative = inhibition) at 10uM” value was 16.5%. The same measure for `CCCCCCCCC1=NCCc2c1[nH]c1ccccc21.Cl`: -79.2%.
